Results filed as inconclusive are left out. Active and inactive are the calls of the source. Rule for the calls, unless noted: active = hit-call score of the fitted dose curve at least 0.9, where 1 is the maximum; inconclusive = response in the unintended direction; inactive = score below 0.9.
How the values were obtained:
[1] = Tanguay_ZF_120hpf_AXIS_legacy: (Legacy) Oregon State University Tanguay Lab 120 Hour Post-fertilization zebrafish Assay for Body Axis Malformation (AID 2283635)
Procedure, shortened: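 Chorion is removed with pronase at 4 hpf, then single 6 hpf embryos are dosed (final DMSO 0.64%) and held statically at 28C in sealed, foil-covered plates. At 120 hpf body axis malformation is recorded as present or absent.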

[2] = Tanguay_ZF_120hpf_EYE_legacy: (Legacy) Oregon State University Tanguay Lab 120 Hour Post-fertilization zebrafish Assay for Eye Malformation (AID 2283636)
Procedure, shortened: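 Dechorionated Tropical 5D zebrafish embryos, one per well from 6 hpf, static exposure to 120 hpf at 28C, 0.64% DMSO. Eye malformation scored present/absent by brightfield; dead embryos not scored.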

[3] = Tanguay_ZF_120hpf_SNOU_legacy: (Legacy) Oregon State University Tanguay Lab 120 Hour Post-fertilization zebrafish Assay for Snout Malformation (AID 2283637)
Procedure, shortened: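 Dechorionated tropical 5D wild-type zebrafish embryos exposed statically from 6 to 120 hpf at 28C, one per well, in 0.64% DMSO. Snout malformation scored as present/absent by brightfield at 120 hpf; dead embryos not scored.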

[4] = Tanguay_ZF_120hpf_JAW_legacy: (Legacy) Oregon State University Tanguay Lab 120 Hour Post-fertilization zebrafish Assay for Jaw Malformation (AID 2283638)
Procedure, shortened: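 Steps: dechorionate 4 hpf embryos (pronase); plate 1/well at 6 hpf; add test chemical, 0.64% DMSO final; seal, cover, hold at 28C statically to 120 hpf; score jaw defect presence/absence microscopically. Dead embryos not scored.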

[5] = Tanguay_ZF_120hpf_OTIC_legacy: (Legacy) Oregon State University Tanguay Lab 120 Hour Post-fertilization zebrafish Assay for Otic Vesicle Malformation (AID 2283639)
Procedure, shortened: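 Tropical 5D wild-type zebrafish embryos were exposed statically in sealed, foil-covered plates at 28C until 120 hpf, with 0.64% (vol/vol) DMSO final. Otic vesicle malformation was scored present/absent by brightfield microscopy, with DMSO as baseline.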

[6] = Tanguay_ZF_120hpf_BRAI_legacy: (Legacy) Oregon State University Tanguay Lab 120 Hour Post-fertilization zebrafish Assay for Brain Malformation (AID 2283641)
Procedure, shortened: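 Wild-type 5D larvae, static waterborne exposure to 120 hpf, 28C, 0.64% v/v DMSO. Brightfield scoring of brain defects, binary; dead embryos excluded. Positive ctrl 5uM trimethyltin chloride.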

[7] = Tanguay_ZF_120hpf_PFIN_legacy: (Legacy) Oregon State University Tanguay Lab 120 Hour Post-fertilization zebrafish Assay for Pectoral Fin Malformation (AID 2283648);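 note: each larva judged yes or no for fin defect by brightfield with dead larvae skipped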
Procedure, shortened: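 Dechorionated Tropical 5D wild-type zebrafish embryos, one per well, statically exposed from 6 to 120 hpf at 28C with 0.64% DMSO final. Pectoral fin malformation scored present/absent by brightfield at 120 hpf; not scored in dead embryos.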

[8] = Tanguay_ZF_120hpf_CFIN_legacy: (Legacy) Oregon State University Tanguay Lab 120 Hour Post-fertilization zebrafish Assay for Caudal Fin Malformation (AID 2283649)
Procedure, shortened: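 Binary presence or absence of caudal fin malformation at 120 hpf, read by brightfield microscopy, with DMSO as baseline. Larvae came from 5D wild-type embryos exposed statically from 6 hpf at 28C after pronase dechorionation.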

[9] = Tanguay_ZF_120hpf_PIG_legacy: (Legacy) Oregon State University Tanguay Lab 120 Hour Post-fertilization zebrafish Assay for Pigmentation Malformation (AID 2283650)
Procedure, shortened: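 Dechorionated Tropical 5D wild-type embryos, one per well from 6 hpf, statically exposed at 28C in the dark until 120 hpf, 0.64% DMSO final. Pigmentation scored present/absent by brightfield microscopy; dead embryos not scored; fitted versus DMSO.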

[10] = Tanguay_ZF_120hpf_CIRC_legacy: (Legacy) Oregon State University Tanguay Lab 120 Hour Post-fertilization zebrafish Assay for Circulatory Malformation (AID 2283651)
Procedure, shortened: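 Tropical 5D wild-type embryos, dechorionated with pronase at 4 hpf, were placed singly in wells at 6 hpf and exposed statically at 28C to 120 hpf (0.64% DMSO final). Circulatory malformation was scored present/absent by brightfield microscopy.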

[11] = Tanguay_ZF_120hpf_TRUN_legacy: (Legacy) Oregon State University Tanguay Lab 120 Hour Post-fertilization zebrafish Assay for Truncated Body (AID 2283655)
Procedure, shortened: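 Truncated body is recorded as a binary endpoint at 120 hpf by brightfield imaging of wild-type 5D larvae. Exposure runs statically from 6 hpf at 28C with 0.64% DMSO; embryos dying earlier are not scored.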

[12] = Tanguay_ZF_120hpf_NC_legacy: (Legacy) Oregon State University Tanguay Lab 120 Hour Post-fertilization zebrafish Assay for Notochord and Tail Malformation (AID 2283656)
Procedure, shortened: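 Dechorionated 5D zebrafish, 1/well from 6 hpf; static exposure to 120 hpf, 28C, sealed, dark; final DMSO 0.64% v/v. NC scored binary (present/absent); dead embryos not scored. Fit vs DMSO baseline, gain direction.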

[13] = Tanguay_ZF_120hpf_TR_legacy: (Legacy) Oregon State University Tanguay Lab 120 Hour Post-fertilization zebrafish Assay for Touch Response (AID 2283667)
Procedure, shortened: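 Tropical 5D wild-type zebrafish embryos statically exposed to 120 hpf at 28°C, sealed and dark-covered, 0.64% DMSO final; touch response scored as present/absent by brightfield microscopy at 120 hpf. Trimethyltin chloride 5 uM positive control; dead embryos not scored.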

[14] = STM_H9_OrnithineISnorm_perc: Stemina devTOX quickPredict H9 human embryonic stem cell (hESC)-based Assay for Ornithine (ORN) Metabolite Biomarker, Normalized (AID 2283712; active = hit-call score of the fitted dose curve at least 0.9, where 1 is the maximum; inactive = score below 0.9;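 note: ornithine released into spent medium during last day measured by mass spectrometry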)
Procedure, shortened: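 Undifferentiated pluripotent H9 hESCs were exposed to compound for 72h, with media and compound replaced every 24h. Ornithine in final 24-h conditioned media was measured by UPLC-HRMS, normalized to 13C-labeled spike-in standard and to median 0.1% DMSO control.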

[15] = STM_H9_CystineISnorm_perc: Stemina devTOX quickPredict H9 human embryonic stem cell (hESC)-based Assay for Cystine (CYSS) Metabolite Biomarker, Normalized (AID 2283713; active = hit-call score of the fitted dose curve at least 0.9, where 1 is the maximum; inactive = score below 0.9)
Procedure, shortened: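 Undifferentiated H9 hESCs were exposed to compound for 72h, with medium and compound replaced every 24h. Final-24h conditioned medium was deproteinized and analyzed by UPLC-HRMS. Cystine EIC area was normalized to spiked C13 standard and 0.1% DMSO median.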

[16] = STM_H9_OrnCyssISnorm_ratio: Stemina devTOX quickPredict H9 human embryonic stem cell (hESC)-based Assay for Ornithine (ORN):Cystine (CYSS) Ratio (AID 2283714)
Procedure, shortened: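 Undifferentiated H9 hESCs exposed 72 h, media and compound replaced every 24 h; final 24-h conditioned media deproteinized and analysed by UPLC-HRMS against C13 spike-ins. Value is the internal-standard-normalized ORN/CYSS ratio versus 0.1% DMSO.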

[17] = Tanguay_ZF_120hpf_ActivityScore_legacy: (Legacy) Oregon State University Tanguay Lab 120 Hour Post-fertilization zebrafish Assay Score for Activity (AID 2283742)
Procedure, shortened: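 Dechorionated Tropical 5D embryos, one per well from 6 hpf, statically exposed to 120 hpf at 28 °C in 0.64% DMSO. Mortality and malformations scored binary by brightfield microscopy; activity score combines 18 endpoints, fitted positively versus DMSO.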

[18] = ACEA_ER_AUC_viability: ACEA Biosciences xCELLigence Real-Time Cell Analysis on Estrogen Receptor Agonism for Viability (AID 2283782);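 note: continuous compound exposure with impedance area under curve over 80 h; hit means loss of impedance signal meaning reduced cell growth or viability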
Procedure, shortened: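 T47D cells preconditioned in phenol red-free RPMI with charcoal-stripped FBS, then dosed with 8-point 1:4 series from 100 uM (up to 0.5% DMSO). Impedance monitored up to ~80 h; area-under-curve loss versus DMSO taken as viability.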

Measured: AC50

c1cc[n+]2c(c1)-c1cccc[n+]1CC2
inactive: [1] | [2] | [3] | [4] | [5] | [6] | [7] | [8] | [9] | [10] | [11] | [12] | [13] | [17]
active: [14] 8.35 µM | [15] 1.7 µM | [16] 2.36 µM | [18] 22.8 µM
